Assay [1] is described as follows: qHTS profiling of the MIPE4 collection as inhibitors of Plasmodium falciparum (3D7) proliferation (AID 743344).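 Also: scaled between DMSO vehicle wells and 0.29 µM artemisinin as full inhibition.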 As to conditions: P. falciparum 3D7 in erythrocytes, SYBR Green DNA fluorescence, 72 h; at 28.5 µM unless noted. The procedure, abridged:
(§1)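 Erythrocytes infected with P. falciparum (0.3% parasitemia, 2.5% hematocrit) incubated with compounds 72 h at 37 C, 5% CO2. Lysis with saponin/Triton buffer containing SYBR Green I, overnight at room temperature in the dark; DNA fluorescence (485/535 nm) normalised to 0.29 uM artemisinin and DMSO.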
In general terms: qHTS replaces the single test concentration by a dilution series.

Assay [2] in a line: qHTS profiling of the MIPE4 collection as inhibitors of Plasmodium falciparum (DD2) proliferation (AID 743345). The following applies: P. falciparum Dd2 in erythrocytes, SYBR Green DNA, 72 h; at 28.5 µM unless noted. The procedure, abridged: as §1
A short description of assay [3]: qHTS profiling of the MIPE4 collection as inhibitors of Plasmodium falciparum (DD2) proliferation (Rep 2) (AID 743346). As to conditions: P. falciparum Dd2 in erythrocytes, SYBR Green DNA, 72 h; at 28.5 µM unless noted. The method in brief:
as §1

Assay [4] is described as follows: qHTS profiling of the MIPE4 collection as inhibitors of Plasmodium falciparum (HB3) proliferation (AID 743347).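 Also: plate controls were DMSO vehicle wells for no effect and artemisinin wells for full effect.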 The following applies: P. falciparum HB3 in erythrocytes, SYBR Green DNA, 72 h; at 28.5 µM unless noted. The procedure, abridged:
as §1

Assay [5] can be described thus: High-throughput drug toxicity screening in the BPDCN cell line Gen2.2 (AID 1224824).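 Also: cells exposed to compounds for 48 h before reading.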 The following applies: Gen2.2 BPDCN cells; at 45.8 µM (top of the series) unless noted. The procedure, abridged: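 Gen2.2, 500 cells/well, phenol red-free RPMI/10% FBS/Pen-Strep; 48 h cpd, 37 °C/5% CO2; CTG lum, 15 min RT. Norm: DMSO = 100%, bortezomib 9.2 uM final = 0%.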
Assay [6] can be described thus: High-throughput drug toxicity screening in the BPDCN cell line Cal-1 (AID 1224825). As to conditions: Cal-1 BPDCN cell viability, qHTS; at 45.8 µM (top of the series) unless noted. The method in brief:
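Exponentially growing Cal-1 cells, 500 per well in phenol red-free RPMI with 10% FBS, were exposed to compounds for 48 h at 37 °C, 5% CO2. Viability was read by CellTiter-Glo luminescence and normalised to DMSO (100%) and 9.2 uM bortezomib (0%).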

Assay [7] can be described thus: qHTS assay for measurement of the activity of small molecule inhibitors on Zika virus induced Caspase-3 activity in human iPSC derived neural progenitor cells (hNPCs) (AID 1224857; active = well fitted curve in the direction sought with a large enough effect; an effect the other way counts as inactive or inconclusive; also: % of control where 0% means no effect; nearly all actives have a fitted effect of over 65% in size). The method in brief: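 Cells were plated at 350 per well and grown 16 to 20 hours. Compound pretreatment lasted one hour, after which ZIKV (2 FFU/cell) was added for 6 hours. Percent inhibition was normalized between uninfected and infected controls.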

Assay [8] in a line: qHTS assay for measurement of the activity of small molecule inhibitors on Zika virus induced Caspase-3 activity in human astrocytoma cells (AID 1224859; active = well fitted curve in the direction sought with a large enough effect; an effect the other way counts as inactive or inconclusive;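 also: plate controls were ZIKV-infected untreated cells for no effect and uninfected cells for full effect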). The procedure, abridged: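 Percent inhibition of virus-induced caspase-3/7 signal is calculated against uninfected and ZIKV-infected control cells. Cells are SNB-19, infected at 2 FFU/cell for 6 h after 1 h compound exposure.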

Assay [9] can be described thus: qHTS Screen of the MIPE 4.0 Collection Against Ewings Sarcoma (TC71) (AID 1259253; active = well fitted curve in the direction sought with a large enough effect; an effect the other way counts as inactive or inconclusive; also: potency is read from the fitted curve at half-maximal effect; nearly all actives have a fitted effect of over 40% in size). The method in brief: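 Measured: ATP luminescence (CellTiter-Glo) 10 min after reagent addition, following 48 h drug treatment. Relative luciferase units converted to percent activity, with no-cell wells as full and DMSO wells as zero inhibition.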
The nature of assay [10]: qHTS profiling for inhibitors of Plasmodium falciparum (3D7) proliferation (AID 743322).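 Also: infected erythrocytes exposed to compound for 72 h before lysis; 100% = DMSO vehicle wells and 0% = 0.29 µM artemisinin.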 The following applies: P. falciparum 3D7 proliferation; at 28.7 µM (top of the series). The method in brief: as §1
The nature of assay [11]: qHTS profiling for inhibitors of Plasmodium falciparum (DD2) proliferation (AID 743323). As to conditions: lower = more inhibition; at 28.7 µM (top of the series). The method in brief: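 SYBR Green fluorescence (ex 485, em 535 nm) of lysed cultures gives parasite DNA content; wells normalized to artemisinin (0.29 uM) and DMSO controls. Infected red cells: 0.3% parasitemia, 2.5% hematocrit, 72 h, 37 C.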

The nature of assay [12]: qHTS profiling for inhibitors of Plasmodium falciparum (HB3) proliferation (AID 743324; active = well fitted curve in the direction sought with a large enough effect; an effect the other way counts as inactive or inconclusive;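 also: 100% = DMSO vehicle wells and 0% = artemisinin-treated control wells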). As to conditions: Plasmodium falciparum HB3 blood-stage proliferation; at 28.7 µM (top of the series). The method in brief:
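P. falciparum HB3 grown in erythrocytes (0.3% parasitemia, 2.5% hematocrit final) with compound for 72 h at 37 C, 5% CO2. Parasite DNA detected by SYBR Green after saponin/triton lysis overnight; normalized to 0.29 uM artemisinin and DMSO.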

Results filed as inconclusive are left out. Activity calls are given as the source filed them. Unless noted, no rule for the calls is given here.

Regarding `CCOC(=O)C1=C(N)Oc2ccc(Br)cc2C1C(C#N)C(=O)OCC` (centres undefined), the parasite growth, % of DMSO control in assay [1] came out at 91.3%. The compound also displayed a parasite growth remaining, % of DMSO control (lower = more inhibition) in assay [2] of 95.8%. In addition, the parasite growth, % of control (lower = inhibition) in assay [3] stood at 93.2%. This compound also registered a growth, % of control in assay [4] of 107%. In assay [5], the cell viability, % of control (lower = more cytotoxic) was determined as 3.23%. In addition, the viability (% of control) in assay [6] was 9.05%. Further, the Potency result in [7] and in assay [8] was “inactive” each time. In addition, in assay [9], the Potency was 23.5 µM (active).
In the case of `COc1ccc(-n2c(C)c([N+](=O)[O-])c3ccc(O)cc32)cc1`, the parasite growth, % of DMSO control in [1] is 80.7%. In addition, the parasite growth remaining, % of DMSO control (lower = more inhibition) in [2] was 78.7%. Besides, the parasite growth, % of control (lower = inhibition) in [3] came out at 45.7%. Also, the growth, % of control in [4] stood at 34.7%. For the same compound, the cell viability, % of control (lower = more cytotoxic) in assay [5] was determined as 46.7%. Moreover, in [6], the viability (% of control) came to 96.3%. The Potency result in [7] and in assay [8] was “inactive” throughout. Also, the Potency in [9] was 16.6 µM (active).
Regarding `CC#CCn1c(N2CCC[C@@H](N)C2)nc2c1c(=O)n(Cc1nc(C)c3ccccc3n1)c(=O)n2C`, the parasite growth remaining, % of DMSO control (lower = more inhibition) in assay [2] turned out to be 22.5%. In assay [3], the parasite growth, % of control (lower = inhibition) was determined as 22.9%. The compound also had a growth, % of control in assay [4] of 88.9%. Further, the cell viability, % of control (lower = more cytotoxic) in [5] turned out to be 159%. Besides, the viability (% of control) in [6] is 101%. Further, the Potency result in assay [7] and in [8] was “inactive” throughout. Besides, the Potency in [9] was 26.4 µM (active).
On to `C[C@]12CCC3c4ccc(O)cc4CCC3C1CCC2=O` (some centres undefined), for which, in [1], the parasite growth, % of DMSO control was determined as 51.9%. In assay [2], this compound registered a parasite growth remaining, % of DMSO control (lower = more inhibition) of 75.4%. Besides, in [3], the parasite growth, % of control (lower = inhibition) was determined as 54.3%. In assay [4], this compound yielded a growth, % of control of 66.9%. In addition, in assay [5], the cell viability, % of control (lower = more cytotoxic) is 54%. Further, the viability (% of control) in assay [6] was 62.5%. Also, the Potency result in assay [7] and in assay [8] was “inactive” in each case. The Potency in assay [9] is 14.8 µM (active).
`CC=C(C)C(=O)O[C@H]1C(C)=C[C@]23C(=O)[C@@H](C=C(CO)[C@@H](O)[C@]12O)[C@H]1[C@@H](C[C@H]3C)C1(C)C` yielded a parasite growth, % of DMSO control in assay [1] of 18.7%. The compound also yielded a growth, % of control in assay [4] of 21%. Further, the cell viability, % of control (lower = more cytotoxic) in [5] amounted to 38.4%. Moreover, the viability (% of control) in assay [6] came out at 12.7%. The Potency result in [7] and in assay [8] was “inactive” throughout. Further, the Potency in assay [9] is 8.33 µM (active).
Consider `O=C(Nc1cc(Cl)cc2c1[nH]c1cnccc12)c1cccnc1`, for which the remaining parasite growth % (stronger effect = lower value) in assay [10] was -0.264%. The activity, percent of control in assay [11] was 7.04%. This compound also displayed a remaining proliferation (% of control), lower = more inhibition in [12] of 0.746%. Moreover, the parasite growth, % of DMSO control in assay [1] amounted to 5.73%. The parasite growth remaining, % of DMSO control (lower = more inhibition) in assay [2] turned out to be 15.5%. The parasite growth, % of control (lower = inhibition) in assay [3] came out at 10.7%. The same compound gave a growth, % of control in [4] of 3.51%. For the same compound, in [5], the cell viability, % of control (lower = more cytotoxic) came out at 67.6%. Moreover, the viability (% of control) in [6] was found to be 97.7%. In addition, the Potency result in [7] and in assay [8] was “inactive” each time. In assay [9], the Potency is 23.5 µM (active).
As to `CCS(=O)(=O)N1CC(CC#N)(n2cc(-c3ncnc4[nH]ccc34)cn2)C1`, in assay [5], the cell viability, % of control (lower = more cytotoxic) came to 134%. Moreover, in assay [6], the viability (% of control) is 17.5%.
For `CNC(=O)c1ccccc1Sc1ccc2c(C=Cc3ccccn3)n[nH]c2c1` the same measures were 311% and 28.2%.
The compound `C[C@]12CC[C@@H]3c4ccc(O)cc4C[C@@H](CCCCCCCCCS(=O)CCCC(F)(F)C(F)(F)F)[C@H]3[C@H]1CC[C@H]2O` (some centres undefined) gave a parasite growth, % of DMSO control in [1] of 5.44%. The same compound displayed a parasite growth remaining, % of DMSO control (lower = more inhibition) in [2] of 8.45%. This compound had a parasite growth, % of control (lower = inhibition) in assay [3] of 10.8%. The same compound had a growth, % of control in [4] of 3.95%. Besides, the cell viability, % of control (lower = more cytotoxic) in assay [5] came out at 105%. The viability (% of control) in assay [6] was found to be 108%. Besides, the Potency entry in [7] and in assay [8] was “inactive” in each case. Moreover, the Potency in assay [9] is 14.8 µM (active).
For `COc1ccc(Cc2ccc(NC(N)=O)cc2)cc1-c1cccc(Cl)c1`, in [1], the parasite growth, % of DMSO control is 61.7%. Moreover, the parasite growth remaining, % of DMSO control (lower = more inhibition) in assay [2] came out at 89.9%. For the same compound, in [4], the growth, % of control was found to be 69.6%. For the same compound, in assay [5], the cell viability, % of control (lower = more cytotoxic) is 234%. The viability (% of control) in assay [6] turned out to be 91.3%. Also, the Potency entry in [7] and in assay [8] was “inactive” throughout. In assay [9], the Potency was 18.7 µM (active).
In the case of `COC1CCC(N(C(=O)C2CCC(C)CC2)c2cc(C3=CCCCC3)sc2C(=O)O)CC1` (centres undefined), the growth, % of control in [4] was 22.9%. Moreover, the cell viability, % of control (lower = more cytotoxic) in [5] is 66.7%. Further, the viability (% of control) in [6] stood at 89.2%. Further, the Potency result in assay [7] and in assay [8] was “inactive” throughout. Also, the Potency in assay [9] was 20.9 µM (active).
In turn, `O=C(Nc1cccc(Br)c1)c1cccc(S(=O)(=O)N2CCCCCC2)c1` gave a parasite growth remaining, % of DMSO control (lower = more inhibition) in assay [2] of 51.8%. The parasite growth, % of control (lower = inhibition) in assay [3] came to 72.2%. The compound also returned a growth, % of control in assay [4] of 21.1%. The cell viability, % of control (lower = more cytotoxic) in assay [5] turned out to be 296%. Also, the viability (% of control) in assay [6] was 76%. Besides, the Potency entry in assay [7] and in assay [8] was “inactive” throughout. In addition, the Potency in assay [9] is 23.5 µM (active).

These data come from PubChem BioAssay (NCATS).
